# In PubChem BioAssay:
# Values joined by “and” are separate entries in the source; they are usually repeats but may differ in a detail not shown here. Identical values can stand only once. Results filed as inconclusive are left out. For some assays here: Results with a measured potency or affinity are listed apart. A structure can be active in one record and inactive in another. Active and inactive are the calls of the source. Unless noted, the rule behind the calls is not given here.
# Tests used:
# [1] = target: ATP-dependent translocase ABCB1 (Homo sapiens) (UniProt P08183); assay: MDR1 (ABCB1) efflux transporter inhibition, cell-based (AID 377; in the data active = fluorescence slope change above about 50%); settings: MDR1-expressing cells, fluorescent substrate accumulation slope; stronger effect = higher value; concentration not given here
# [2] = polyglutamine-triggered caspase-3 activation inhibitors, cell-based (AID 1583); settings: polyglutamine-induced caspase-3 activation, cell assay; stronger effect = higher value;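 tested at 10 µM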
# [3] = suppressors of polyQ aggregation in yeast, 75Q-TubU reporter (AID 1593); settings: Yeast 75Q polyglutamine aggregation reporter
# [4] = rescue of polyQ-huntingtin neuronal dysfunction in worms, whole organism, C. elegans mechanosensory neurons, N-terminal huntingtin (AID 1599); settings: touch response, stronger effect = higher value
# [5] = inhibitors of mitochondrial cytochrome c release, biochemical, purified mitochondria (AID 1603); settings: stronger effect = lower value;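 note: mouse liver mitochondria challenged with calcium chloride; signal normalized to the plate average as 100%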
# [6] = inhibitors of polyQ protein aggregation (AID 1604); settings: polyglutamine-induced protein aggregation inhibition assay; stronger effect = higher value; tested at 2.5 µM
# [7] = protection against mutant huntingtin cytotoxicity, PC12 cells, LDH release (AID 1610); settings: PC12 mutant huntingtin toxicity, final LDH at 4 uM, stronger effect = lower value
# [8] = enhancers of glutamate uptake in motor neurons, MN-1 cell line (AID 1612); settings: MN-1 motor neuron cells, stronger effect = higher value;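 note: tested at 1 µM final; 0% = mean of DMSO vehicle wells on each plate; positive means more glutamate uptake than control and negative means less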
# [9] = suppressors of polyglutamine aggregation in yeast, 75Q-TubH (AID 1616); settings: S. cerevisiae 75Q-TubH polyglutamine aggregation suppression; stronger effect = higher value
# [10] = circadian clock period modulators, cell-based, LOPAC library, luminescence reporter (AID 2774); settings: circadian reporter cells, at 7 µM, actives lie on both sides;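 note: values are relative to mean of DMSO wells on each plate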
# [11] = hESC survival regulators, cell-based (AID 493140); settings: human embryonic stem cell survival screen; stronger effect = higher value;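 note: cells exposed to compounds for four days before counting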
# [12] = liver-stage malaria parasite growth inhibition, primary screen, cell-based, HepG2, luciferase luminescence, HepG2 viability (AID 624349; in the data active = parasite load remaining mostly below about 12%, no sharp cut-off; inactive = mostly above about 10%;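 note: 100% = mean of DMSO negative control wells on the same plate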); settings: P. berghei liver stage in HepG2, luciferase luminescence, concentration not given here; parasite load remaining: stronger effect = lower value; viability: measured here: HepG2 viability without parasites
# [13] = tested on: Hepatitis C virus NS3 helicase; assay: HCV NS3 helicase inhibitors, primary screen, biochemical, fluorescence polarization, LOPAC1280 library (AID 687035; in the data active = inhibition above about 37%); settings: Purified HCV NS3 helicase, Cy5-dT15 ssDNA binding fluorescence polarization; stronger effect = higher value; concentration not given here
# [14] = Cy5 fluorescence quenching or enhancement artefacts, artefact control for HCV NS3 helicase inhibitor project, biochemical, LOPAC1280 (AID 687037); settings: Cy5-DNA-NS3h complex fluorescence interference counterscreen
# [15] = target: 6-phosphogluconate dehydrogenase, decarboxylating (Homo sapiens) (UniProt P52209); assay: 6PGD enzyme inhibitors, primary screen, biochemical, human, recombinant enzyme, NADPH absorbance (AID 1159550;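 active = at least 20% inhibition of 6-phosphogluconate dehydrogenase activity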); settings: recombinant 6PGD, NADPH absorbance 341 nm; at 10 µM; stronger effect = higher value
# [16] = growth inhibition of DIPG glioma cells, dose response, cell-based, SU-DIPG-IV, MIPE4.0, CellTiter-Glo, qHTS (AID 1347063; cut-off not given, nearly all actives have AC50 up to about 30 µM;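 note: compound exposure lasted 48 hours before the viability readout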); settings: SU-DIPG-IV viability, CellTiter-Glo ATP luminescence
# [17] = viability loss in pontine glioma line – cell-based, SU-DIPG-XXV, MIPE5.0, CellTiter-Glo, qHTS, dose response (AID 1347065; cut-off not given, nearly all actives have AC50 up to about 26 µM;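 note: cells exposed to compound for 48 hours before ATP readout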); settings: CellTiter-Glo ATP luminescence
# [18] = SU-DIPG-VI glioma cell viability, MIPE4.0 library, CellTiter-Glo luminescence, qHTS (AID 1347066; cut-off not given, nearly all actives have AC50 up to about 30 µM;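 note: cells exposed to compound for 48 hours before readout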); settings: CellTiter-Glo ATP luminescence
# [19] = inhibitors of Cryptococcus chitosan production, flow cytometry, Cibacron Brilliant Red staining (AID 1347148); settings: Cryptococcus neoformans chitosan, stronger effect = lower value; at 10 µM unless noted;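 note: compound exposure lasted three days at 37 degrees C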
# [20] = phospholipid biosynthesis inhibitors in animal cells, primary screen, cell-based, LOPAC library, screen 4 (AID 1347384); settings: phospholipid biosynthesis inhibition screen, at 10 µM
# [21] = survival rescue of mitochondrial mutant cells in low glucose, primary screen, MELAS cybrids, Rieske KO mouse fibroblasts, CellTiter-Glo (AID 1508586;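 active = mean z-score across replicates of 1.96 or higher in either the MELAS or the Rieske mutant cell line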;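 note: z relative to plate mean and SD of compound and empty wells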)
# [22] = target: Mitogen-activated protein kinase 7 (Homo sapiens) (UniProt Q13164); assay: ERK5 transactivation activators in reporter cells, primary screen, cell-based, HTS (AID 1508626;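 active = luciferase signal above three times the same-plate solvent-only control wells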;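 note: luciferase driven by Gal4-ERK5 fusion binding five Gal4 sites before minimal TATA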); settings: HeLa Gal4-ERK5 transactivation, 18 h, at 5 µM, stronger effect = higher value
# [23] = viability rescue of complex I mutant cybrids, primary screen, cell-based, galactose medium, ATP luminescence (AID 1645843;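 active = z-score of at least 1.8 in each of two replicates, scored against plate mean and spread of sample wells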;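 note: positive z means more ATP and so rescue of galactose-driven cybrid death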); settings: complex I mutant cybrid cells, 72 h, stronger effect = higher value
# [24] = sensitizers of A549 cells to miR-34 induction, primary screen, imaging, A549 dox-inducible miR-34, nuclei and caspase counts (AID 1347080;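 active = compounds whose cell count with miR-34 switched on is under 0.7 times the count with it off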); settings: A549 miR-34 inducible, Hoechst nuclei count, 48 h
# [25] = target: NAD(+) hydrolase SARM1 (Homo sapiens) (UniProt Q6SZW1); assay: SARM1 TIR NADase inhibitors, cell lysate, NAD-Glo luminescence (AID 1508614;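 active = compound whose remaining NAD level is above about 45 nM, limit read from the data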;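 note: higher remaining NAD means stronger inhibition of SARM1 NADase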); settings: SAM-TIR HEK293T lysate NADase, at 1 µM, stronger effect = higher value
# [26] = reducers of polyQ inclusions in PC12 cells, cell-based, NGF-treated PC12, GFPQ80 (AID 1614); settings: PC12 NGF-treated GFP-polyQ80 inclusion reduction;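 note: lower means fewer inclusions and 0 means no inclusions at all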
# [27] = growth inhibition of DIPG glioma cells, dose response, cell-based, SU-DIPG-XIII, MIPE4.0, CellTiter-Glo, qHTS (AID 1347061; cut-off not given, nearly all actives have AC50 up to about 37 µM;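 note: cells exposed to compound for 48 hours before readout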); settings: SU-DIPG-XIII viability, CellTiter-Glo ATP luminescence
# [28] = SU-DIPG-XXV glioma cell viability, MIPE5.0 library, qHTS (AID 1347068; cut-off not given, nearly all actives have IC50 up to about 30 µM)
# [29] = MELAS cybrid survival, CellTiter-Glo 48 h, stronger effect = higher value
# [30] = Rieske KO mouse fibroblast survival, CellTiter-Glo 72 h
# [31] = stronger effect = lower value, cell number ratio, induced over uninduced
# [32] = measured here: relative caspase fold change +Dox/-Dox
# [33] = measured here: total cells with miR-34 induction, stronger effect = lower value
# [34] = measured here: total cells without miR-34 induction
# Sequence of 6-phosphogluconate dehydrogenase, decarboxylating (Homo sapiens) (P52209 whole entry, looked up): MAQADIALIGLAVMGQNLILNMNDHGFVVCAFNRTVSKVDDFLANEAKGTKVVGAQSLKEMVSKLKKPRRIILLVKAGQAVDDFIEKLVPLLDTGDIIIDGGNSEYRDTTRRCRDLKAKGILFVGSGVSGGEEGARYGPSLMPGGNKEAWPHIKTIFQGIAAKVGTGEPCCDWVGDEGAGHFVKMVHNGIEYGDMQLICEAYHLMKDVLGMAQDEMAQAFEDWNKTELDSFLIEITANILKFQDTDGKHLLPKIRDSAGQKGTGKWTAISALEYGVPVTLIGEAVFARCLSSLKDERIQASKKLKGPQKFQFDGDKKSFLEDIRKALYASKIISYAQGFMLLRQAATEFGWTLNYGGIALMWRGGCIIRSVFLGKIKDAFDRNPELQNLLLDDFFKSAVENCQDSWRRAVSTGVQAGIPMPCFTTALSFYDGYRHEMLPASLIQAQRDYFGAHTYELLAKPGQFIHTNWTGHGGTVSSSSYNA
# Sequence of Mitogen-activated protein kinase 7 (Homo sapiens) (Q13164 whole entry, looked up, the tested form may be a part): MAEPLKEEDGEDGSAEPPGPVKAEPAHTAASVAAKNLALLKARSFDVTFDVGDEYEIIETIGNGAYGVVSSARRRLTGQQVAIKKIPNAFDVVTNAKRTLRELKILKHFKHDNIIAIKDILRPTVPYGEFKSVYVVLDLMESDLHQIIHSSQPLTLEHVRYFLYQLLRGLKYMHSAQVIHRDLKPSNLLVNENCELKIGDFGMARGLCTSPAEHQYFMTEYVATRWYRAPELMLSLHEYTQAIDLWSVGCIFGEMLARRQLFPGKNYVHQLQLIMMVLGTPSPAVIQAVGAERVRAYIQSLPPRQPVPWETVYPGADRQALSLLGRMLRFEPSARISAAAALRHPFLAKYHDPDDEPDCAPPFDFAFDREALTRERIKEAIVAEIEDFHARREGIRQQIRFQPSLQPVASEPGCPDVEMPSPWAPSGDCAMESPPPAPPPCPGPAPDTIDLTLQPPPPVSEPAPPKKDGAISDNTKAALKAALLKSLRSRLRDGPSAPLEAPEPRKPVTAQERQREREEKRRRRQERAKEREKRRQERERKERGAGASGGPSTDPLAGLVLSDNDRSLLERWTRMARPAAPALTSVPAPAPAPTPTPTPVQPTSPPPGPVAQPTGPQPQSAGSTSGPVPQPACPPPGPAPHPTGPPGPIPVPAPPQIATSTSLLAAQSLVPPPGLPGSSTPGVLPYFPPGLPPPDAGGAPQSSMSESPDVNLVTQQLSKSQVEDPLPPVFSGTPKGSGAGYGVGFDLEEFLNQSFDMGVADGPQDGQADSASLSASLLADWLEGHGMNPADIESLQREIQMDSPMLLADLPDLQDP
# Sequence of ATP-dependent translocase ABCB1 (Homo sapiens) (P08183 whole entry, looked up): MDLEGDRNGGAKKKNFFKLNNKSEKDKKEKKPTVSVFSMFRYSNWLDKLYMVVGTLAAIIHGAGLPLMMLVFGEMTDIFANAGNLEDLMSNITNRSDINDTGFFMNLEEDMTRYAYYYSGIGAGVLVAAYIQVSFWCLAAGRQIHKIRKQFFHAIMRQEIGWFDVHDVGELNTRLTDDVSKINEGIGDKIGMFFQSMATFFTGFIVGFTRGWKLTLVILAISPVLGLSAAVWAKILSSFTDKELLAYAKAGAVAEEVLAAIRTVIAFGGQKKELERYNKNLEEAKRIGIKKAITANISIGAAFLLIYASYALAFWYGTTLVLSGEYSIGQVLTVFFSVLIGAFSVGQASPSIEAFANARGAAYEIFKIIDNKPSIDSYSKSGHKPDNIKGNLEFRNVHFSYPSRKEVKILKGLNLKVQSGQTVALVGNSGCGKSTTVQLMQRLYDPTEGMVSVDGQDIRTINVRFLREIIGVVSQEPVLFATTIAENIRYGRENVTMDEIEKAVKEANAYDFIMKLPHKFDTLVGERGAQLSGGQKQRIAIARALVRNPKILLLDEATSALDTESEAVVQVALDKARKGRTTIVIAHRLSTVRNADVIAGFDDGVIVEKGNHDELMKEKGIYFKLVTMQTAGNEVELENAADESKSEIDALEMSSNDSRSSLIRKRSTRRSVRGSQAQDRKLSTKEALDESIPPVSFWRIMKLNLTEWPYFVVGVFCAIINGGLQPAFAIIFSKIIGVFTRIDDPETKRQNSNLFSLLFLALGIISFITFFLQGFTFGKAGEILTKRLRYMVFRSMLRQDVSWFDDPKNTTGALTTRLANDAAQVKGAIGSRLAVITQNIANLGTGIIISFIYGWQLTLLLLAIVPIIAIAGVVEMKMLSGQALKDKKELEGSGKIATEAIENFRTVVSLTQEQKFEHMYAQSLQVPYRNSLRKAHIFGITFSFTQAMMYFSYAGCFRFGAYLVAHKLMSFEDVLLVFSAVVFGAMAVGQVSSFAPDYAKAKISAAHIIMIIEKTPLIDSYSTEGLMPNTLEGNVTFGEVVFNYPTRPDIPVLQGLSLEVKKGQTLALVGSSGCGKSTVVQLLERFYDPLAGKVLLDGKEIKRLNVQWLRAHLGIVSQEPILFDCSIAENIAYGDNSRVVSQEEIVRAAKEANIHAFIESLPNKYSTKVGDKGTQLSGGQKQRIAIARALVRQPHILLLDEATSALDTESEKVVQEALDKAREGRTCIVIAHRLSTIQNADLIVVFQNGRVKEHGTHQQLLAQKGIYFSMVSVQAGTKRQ
# Sequence of NAD(+) hydrolase SARM1 (Homo sapiens) (Q6SZW1 whole entry, looked up): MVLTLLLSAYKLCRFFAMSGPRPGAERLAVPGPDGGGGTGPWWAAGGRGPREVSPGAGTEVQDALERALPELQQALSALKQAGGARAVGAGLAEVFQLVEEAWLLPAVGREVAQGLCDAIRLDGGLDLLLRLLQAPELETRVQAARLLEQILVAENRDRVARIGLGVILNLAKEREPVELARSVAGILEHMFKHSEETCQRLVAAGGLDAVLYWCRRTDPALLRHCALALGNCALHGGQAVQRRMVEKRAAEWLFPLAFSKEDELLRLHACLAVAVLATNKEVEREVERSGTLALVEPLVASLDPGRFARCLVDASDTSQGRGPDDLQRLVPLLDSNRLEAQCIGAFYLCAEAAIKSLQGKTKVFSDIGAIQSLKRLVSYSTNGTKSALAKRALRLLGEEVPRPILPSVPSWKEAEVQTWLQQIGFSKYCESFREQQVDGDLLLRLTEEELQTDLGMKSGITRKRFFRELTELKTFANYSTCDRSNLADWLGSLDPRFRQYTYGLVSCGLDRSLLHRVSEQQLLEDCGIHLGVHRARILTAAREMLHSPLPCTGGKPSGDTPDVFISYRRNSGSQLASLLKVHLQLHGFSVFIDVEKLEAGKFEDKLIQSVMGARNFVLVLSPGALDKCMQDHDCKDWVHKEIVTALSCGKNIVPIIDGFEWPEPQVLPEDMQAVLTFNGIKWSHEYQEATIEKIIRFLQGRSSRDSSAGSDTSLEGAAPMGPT
structure (smiles),measurement,setting,value
NC(=NCc1ccccc1)NC(=O)c1nc(Cl)c(N)nc1N,fluorescence slope change,[1],28% (inactive)
same,inhibition,[2],7.39%
same,score,[3],1.09
same,rescue above control,[4],5.46
same,cytochrome c release ratio,[5],0.99
same,inhibition of aggregation,[6],14.3%
same,normalised LDH release,[7],1.01
same,glutamate uptake change,[8],12.4%
same,aggregation suppression score,[9],1.26
same,period change,[10],0.11 h (inactive)
same,survival,[11],1.67 (inactive)
same,parasite load remaining,[12],116% (inactive) and 20% (inactive)
same,viability,[12],89.9% and 61%
same,inhibition,[13],-1% (inactive)
same,fluorescence ratio (interference),[14],1 (inactive)
same,inhibition,[15],-0.294% (inactive)
same,outcome,[16],inactive
same,AC50,[17],18.6 µM (active)
same,outcome,[18],inactive
same,fold fluorescence,[19],5.57 [at 156.4 µM] (inactive)
same,outcome,[20],inactive
same,z-score,[21]; [29],2.18 (active) and 1.24 (inactive)
same,z-score,[21]; [30],1.18 and 1.91
same,luciferase signal,[22],56 AU (inactive)
same,z-score,[23],-0.87 (inactive) and -0.455 (inactive)
C=C[C@H]1CN2CCC1C[C@@H]2[C@@H](O)c1ccnc2ccc(OC)cc12 (stereo partly drawn),fluorescence slope change,[1],95% (active)
same,period change,[10],-0.225 h (inactive)
same,survival,[11],6.17 (inactive)
same,parasite load remaining,[12],28.6% (inactive)
same,viability,[12],94.6%
same,inhibition,[13],-1% (inactive)
same,fluorescence ratio (interference),[14],1 (inactive)
same,inhibition,[15],-0.543% (inactive)
same,fold change,[24]; [31],1.07 (inactive)
same,fold change,[24]; [32],1.29
same,cell count,[24]; [33],9920
same,cell count,[24]; [34],9300
same,outcome,[20],inactive
same,z-score,[23],-1.04 (inactive)
C[N+]1(C)[C@@H]2CC[C@H]1CC(OC(=O)C(O)c1ccccc1)C2 (stereo partly drawn),inhibition,[15],-20.5% (inactive)
same,fold change,[24]; [31],0.938 (inactive)
same,fold change,[24]; [32],0.48
same,cell count,[24]; [33],8390
same,cell count,[24]; [34],8940
same,z-score,[21]; [29],-0.289 (inactive)
same,z-score,[21]; [30],-0.189
same,remaining NAD,[25],10 nM (inactive)
same,luciferase signal,[22],20 AU (inactive)
N[C@@H](Cc1c[nH]c2ccccc12)C(=O)O,inhibition,[2],8.74%
same,score,[3],1.61
same,rescue above control,[4],-5.37
same,cytochrome c release ratio,[5],0.96
same,inhibition of aggregation,[6],63.4%
same,glutamate uptake change,[8],-7.55%
same,inclusion score,[26],2
same,aggregation suppression score,[9],1.04
same,period change,[10],0.11 h (inactive)
same,inhibition,[13],2% (inactive)
same,fluorescence ratio (interference),[14],1 (inactive)
same,inhibition,[15],3.98% (inactive)
same,fold change,[24]; [31],0.995 (inactive)
same,fold change,[24]; [32],0.835
same,cell count,[24]; [33],9660
same,cell count,[24]; [34],9710
same,outcome,[20],inactive
same,remaining NAD,[25],10 nM (inactive)
same,luciferase signal,[22],136 AU (inactive)
same,z-score,[23],0.315 (inactive)
C[C@@H]1C(=O)O[C@H]2C[C@@]34[C@H]5C[C@@H](C(C)(C)C)[C@]36[C@@H](OC(=O)[C@@H]6O)O[C@@]4(C(=O)O5)[C@]21O,parasite load remaining,[12],48.8% (inactive)
same,viability,[12],110%
same,inhibition,[15],0.379% (inactive)
same,fold change,[24]; [31],0.95 (inactive)
same,fold change,[24]; [32],1.75
same,cell count,[24]; [33],10300
same,cell count,[24]; [34],10800
same,z-score,[21]; [29],0.0275 (inactive)
same,z-score,[21]; [30],-1.08
same,z-score,[23],0.435 (inactive)
CCOc1ccc2c(c1)C(C)=CC(C)(C)N2,fluorescence slope change,[1],16.6% (inactive)
same,inhibition,[2],14.7%
same,score,[3],0.77
same,rescue above control,[4],5.1
same,cytochrome c release ratio,[5],0.79
same,inhibition of aggregation,[6],25.8%
same,normalised LDH release,[7],1.06
same,glutamate uptake change,[8],23.6%
same,aggregation suppression score,[9],0.616
same,survival,[11],2.08 (inactive)
same,parasite load remaining,[12],29.9% (inactive)
same,viability,[12],95.9%
same,inhibition,[15],17.3% (inactive)
same,fold change,[24]; [31],0.841 (inactive)
same,fold change,[24]; [32],1.09
same,cell count,[24]; [33],8590
same,cell count,[24]; [34],10200
same,z-score,[21]; [29],1.71 (inactive)
same,z-score,[21]; [30],0.609
same,luciferase signal,[22],48 AU (inactive)
C[C@H]1[C@H](C)CC[C@]2(C(=O)O)CC[C@]3(C)C(=CC[C@@H]4[C@@]5(C)CC[C@H](O)C(C)(C)[C@@H]5CC[C@]43C)[C@H]12,parasite load remaining,[12],32.3% (inactive)
same,viability,[12],73.8%
same,inhibition,[15],14.7% (inactive)
same,outcome,[27],inactive
same,AC50,[16],42.9 µM (active)
same,AC50,[17],18.6 µM (active)
same,outcome,[28],inactive
same,fold change,[24]; [31],0.941 (inactive)
same,fold change,[24]; [32],1.58
same,cell count,[24]; [33],8760
same,cell count,[24]; [34],9310
same,luciferase signal,[22],40 AU (inactive)
C=C(C)C1CC=C(C(=O)O)CC1 (stereo not drawn),period change,[10],0.05 h (inactive)
same,inhibition,[13],2% (inactive)
same,fluorescence ratio (interference),[14],0.9 (inactive)
same,inhibition,[15],7.19% (inactive)
same,fold change,[24]; [31],0.98 (inactive)
same,fold change,[24]; [32],1.41
same,cell count,[24]; [33],9720
same,cell count,[24]; [34],9920
same,outcome,[20],inactive
same,z-score,[23],1.06 (inactive)
CCCCC/C=C\C/C=C\C/C=C\C/C=C\CCCC(=O)O,survival,[11],45.6 (inactive)
same,inhibition,[15],9.46% (inactive)
same,fold change,[24]; [31],1.06 (inactive) and 1 (inactive)
same,fold change,[24]; [32],1.01 and 0.893
same,cell count,[24]; [33],5710 and 5370
same,cell count,[24]; [34],5370 and 5360
same,fold fluorescence,[19],5.45 (inactive)
C#C[C@]1(O)CC[C@H]2[C@@H]3CCC4=C(CCC(=O)C4)[C@H]3CC[C@@]21C,survival,[11],25.3 (inactive)
same,parasite load remaining,[12],17.7% (inactive) and 100% (inactive)
same,viability,[12],48% and 90.5%
same,inhibition,[15],-2.85% (inactive)
same,fold change,[24]; [31],0.896 (inactive)
same,fold change,[24]; [32],0.927
same,cell count,[24]; [33],7990
same,cell count,[24]; [34],8920
same,z-score,[21]; [29],0.723 (inactive)
same,z-score,[21]; [30],0.808
same,remaining NAD,[25],10 nM (inactive)
same,luciferase signal,[22],44 AU (inactive)
CC(=O)NCCc1c[nH]c2ccc(O)cc12,inhibition,[2],26.8%
same,score,[3],1.5
same,rescue above control,[4],2.04
same,cytochrome c release ratio,[5],0.84
same,inhibition of aggregation,[6],31.4%
same,glutamate uptake change,[8],0.88%
same,inclusion score,[26],2
same,aggregation suppression score,[9],1.34
same,period change,[10],-0.07 h (inactive)
same,inhibition,[13],0% (inactive)
same,fluorescence ratio (interference),[14],1 (inactive)
same,inhibition,[15],8.58% (inactive)
same,fold change,[24]; [31],1.02 (inactive)
same,fold change,[24]; [32],1.87
same,cell count,[24]; [33],10700
same,cell count,[24]; [34],10400
same,outcome,[20],inactive
same,luciferase signal,[22],32 AU (inactive)
same,z-score,[23],0.08 (inactive)
